From PubChem BioAssay (NCATS) come the findings set out here.

Test [1] is described as follows: qHTS of pediatric cancer cell lines to identify multiple opportunities for drug repurposing: Primary screen for A673 cells (AID 1347092). Also: nearly all actives have a fitted effect of over 45% in size. Also: potency is read from the fitted curve at half-maximal effect. The method, boiled down:
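Cells are plated, rested 5 h, dosed by pintool, incubated 48 h, then lysed with CellTiter-Glo and read by luminescence. DMSO is the neutral control; bortezomib at 2.3 uM final is the positive control.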

Test [2] in a line: qHTS of pediatric cancer cell lines to identify multiple opportunities for drug repurposing: Primary screen for SK-N-MC cells (AID 1347093). Also: potency is read from the fitted curve at half-maximal effect. In outline:
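Metabolically active cells were quantified by ATP-dependent luminescence (CellTiter-Glo, 15 min at room temperature) following 48 h treatment. Cells had been plated at 500-1,000 per well and settled for 5 h beforehand.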
For orientation: Quantitative high-throughput screening tests each substance at several concentrations.

Test [3] is described as follows: qHTS of pediatric cancer cell lines to identify multiple opportunities for drug repurposing: Primary screen for Saos-2 cells (AID 1347097). Also: nearly all actives have a fitted effect of over 40% in size. Also: potency is read from the fitted curve at half-maximal effect. The method, boiled down:
(§1)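 Primary screen of approved and investigational compounds on cells in growth media at 37 degrees C, 5% CO2. MIPE set at 11-point and NPC set at 8-point dilutions; viability scored by ATP-based luminescence at 48 hours.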

Test [4] is described as follows: qHTS of pediatric cancer cell lines to identify multiple opportunities for drug repurposing: Primary screen for DAOY cells (AID 1347090). Also: nearly all actives have a fitted effect of over 55% in size. Also: potency is read from the fitted curve at half-maximal effect. The method, boiled down:
(§2)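 Eight- or eleven-point concentration series, 48 h treatment at 37 degrees C in growth media; readout CellTiter-Glo luminescence. Potency and efficacy were taken from the concentration-response curves.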

The nature of test [5]: qHTS of pediatric cancer cell lines to identify multiple opportunities for drug repurposing: Primary screen for SK-N-SH cells (AID 1347098). Also: nearly all actives have a fitted effect of over 65% in size. Also: potency is read from the fitted curve at half-maximal effect. The method, boiled down:
(§3)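 Cells (500-1,000/well) rested 5 h, then received compounds for 48 h; metabolically active cells were measured by CellTiter-Glo luminescence. Final concentrations spanned up to 46 µM (MIPE, 11-point) or 0.59 nM-46 µM (NPC, 8-point) in primary screens, 11-point in follow-ups.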

Test [6] can be described thus: qHTS of pediatric cancer cell lines to identify multiple opportunities for drug repurposing: Primary screen for NB1643 cells (AID 1347099). Also: nearly all actives have a fitted effect of over 50% in size. Also: potency is read from the fitted curve at half-maximal effect. The method, boiled down: as §1
The nature of test [7]: qHTS of pediatric cancer cell lines to identify multiple opportunities for drug repurposing: Primary screen for OHS-50 cells (AID 1347103). Also: potency is read from the fitted curve at half-maximal effect; nearly all actives have a fitted effect of over 40% in size. The method, boiled down: as §3
Test [8] in a line: qHTS of pediatric cancer cell lines to identify multiple opportunities for drug repurposing: Primary screen for SJ-GBM2 cells (AID 1347091). Also: potency is read from the fitted curve at half-maximal effect. In outline:
as §2

Test [9] is described as follows: NS1 protein of Zika virus - qHTS assay to identify small molecule inhibitors in human HEK 293 cells (AID 1347053). Also: series mostly up to about 46 µM; nearly all actives have a fitted effect of over 55% in size. The method, boiled down: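 Inhibition of NS1 expression was scored in HEK 293 cells given compound 1 h ahead of MR766 virus (MOI = 0.5). Following 24 h at 37 C, two anti-NS1 antibodies generated a TR-FRET signal, scaled between uninfected and infected controls.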

Test [10] is described as follows: qHTS of pediatric cancer cell lines to identify multiple opportunities for drug repurposing: Primary screen for BT-37 cells (AID 1347094). Also: potency is read from the fitted curve at half-maximal effect. The method, boiled down: as §1
Test [11] can be described thus: qHTS of pediatric cancer cell lines to identify multiple opportunities for drug repurposing: Primary screen for U-2 OS cells (AID 1347096). Also: nearly all actives have a fitted effect of over 50% in size. Also: potency is read from the fitted curve at half-maximal effect. The method, boiled down:
(§4)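 Cells (500-1,000/well) in growth media were settled 5 h at 37 degrees C, then given compounds for 48 h. Viability was read as CellTiter-Glo luminescence. Primary runs used MIPE at 11 points (0.78 nM-46 µM) and NPC at 8 points (0.59 nM-46 µM); follow-ups used 11 points.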

Test [12] in a line: qHTS of pediatric cancer cell lines to identify multiple opportunities for drug repurposing: Primary screen for LAN-5 cells (AID 1347100). Also: potency is read from the fitted curve at half-maximal effect. The method, boiled down: as §4
The nature of test [13]: qHTS of pediatric cancer cell lines to identify multiple opportunities for drug repurposing: Primary screen for BT-12 cells (AID 1347101). Also: nearly all actives have a fitted effect of over 25% in size. Also: potency is read from the fitted curve at half-maximal effect. The method, boiled down: as §3
Test [14] can be described thus: qHTS of pediatric cancer cell lines to identify multiple opportunities for drug repurposing: Primary screen for Rh18 cells (AID 1347102). Also: nearly all actives have a fitted effect of over 65% in size. Also: potency is read from the fitted curve at half-maximal effect. In outline:
as §4

A short description of test [15]: qHTS of pediatric cancer cell lines to identify multiple opportunities for drug repurposing: Primary screen for RD cells (AID 1347104). Also: nearly all actives have a fitted effect of over 55% in size. Also: potency is read from the fitted curve at half-maximal effect. The method, boiled down:
as §1

A short description of test [16]: qHTS of pediatric cancer cell lines to identify multiple opportunities for drug repurposing: Primary screen for TC32 cells (AID 1347089). Also: nearly all actives have a fitted effect of over 60% in size. Also: potency is read from the fitted curve at half-maximal effect. In outline: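 Measured quantity: luminescence from CellTiter-Glo, reflecting metabolically active TC32 cells following 48 h of compound. Curves came straight from multi-point titrations, with 8 or 11 points in primary and 11 in confirmatory screening.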

A short description of test [17]: qHTS of pediatric cancer cell lines to identify multiple opportunities for drug repurposing: Primary screen for NB-EBc1 cells (AID 1347095). Also: potency is read from the fitted curve at half-maximal effect. The method, boiled down:
as §1

Structures are written as SMILES. Records with an inconclusive call do not appear. Active and inactive are the calls of the source. Calls follow the shape of the dose curve; as a rule, active = well fitted curve in the direction sought with a large enough effect; inconclusive = small, poorly fitted or top-dose-only effect, or another doubt; inactive = no such curve, though single readings can be large; an effect the other way counts as inactive or inconclusive.

Take `CC1=C(C(=O)OC(C)C)C(c2cccc([N+](=O)[O-])c2)C(C(=O)OC2CN(C(c3ccccc3)c3ccccc3)C2)=C(N)N1` (stereo not drawn): the Potency in test [1] is 13.3 µM (active); in test [2] it was 6.68 µM (active); in test [3], 21.1 µM (active).

In the case of `COc1ccc(CN2CCN(C(c3ccc(F)cc3)c3ccc(F)cc3)CC2)c(OC)c1OC`, the Potency result in test [4] and in test [6] was “inactive” each time. For the same molecule, the Potency in test [1] was 21.1 µM (active); in [5], 21.7 µM (active); in test [7] it was 13.8 µM (active).

For `Oc1c(I)cc(Cl)c2cccnc12`, the Potency was 18.8 µM (active) in test [8]; 21.1 µM (active) in [1]; 21.1 µM (active) in [3]; 27.3 µM (active) in test [5]; 21.9 µM (active) in test [7].

Consider `O=c1[nH]c(=O)n([C@H]2C[C@H](O)[C@@H](CO)O2)cc1C(F)(F)F`, for which the Potency entry in test [9], in [8], in test [11], in test [3], in [5] and in test [6] was “inactive” throughout. Further, the Potency entry in [14] and in test [15] was “inactive” throughout. In addition, the Potency in [1] is 1.68 µM (active); in [10] it was 0.55 µM (active); in [12] it was 1.33 µM (active); in [13], 13.8 µM (active).

`Oc1ccc(Cl)c2cccnc12`: the Potency result in [8] and in test [11] was “inactive” in each case. In addition, the figures for the Potency in [5], in [12] and in test [13] were 8.64 µM (active), 21.1 µM (active) and 5.5 µM (active), respectively.

In the case of `O=C(N/N=C/c1ccccc1O)c1ccncc1`, the Potency in test [16] is 23.6 µM (active); in [4], 4.22 µM (active); in test [10], 11 µM (active); in [17], 18.8 µM (active); in [12] it was 2.99 µM (active); in test [13], 6.17 µM (active). Moreover, in test [7], the Potency is 5.5 µM (active).

In the case of `CCCCCCCCCCOCC(O)CN` (stereo not drawn), the Potency result in [4] and in test [11] was “inactive” throughout. The Potency in test [1] is 21.1 µM (active); in test [14], 23.7 µM (active); in test [7] it was 30.9 µM (active).

`O=c1c(-c2ccccc2)c1-c1ccccc1`: the Potency in test [4] is 21.1 µM (active); in test [1] it was 8.41 µM (active); in test [2], 6.68 µM (active); in test [3] it was 11.9 µM (active); in test [6] it was 8.41 µM (active); in test [12], 18.8 µM (active). The Potency in [13] is 5.5 µM (active); in [15] it was 18.8 µM (active).

`C[C@@H]1CN(CCCn2c3ccccc3c3ccccc32)C[C@H](C)N1`: the Potency entry in test [4], in test [11] and in test [6] was “inactive” each time. Besides, the Potency in test [5] is 9.7 µM (active); in test [15], 26.6 µM (active).

With `CCCCCCCCCCCCCCNCCO`, the Potency result in [9], in test [4], in [2], in test [10], in [11] and in test [3] was “inactive” throughout. Besides, the Potency result in test [5], in test [6], in test [13] and in [14] was “inactive” in each case.

As to `OC[C@H]1O[C@@H](n2cnc3c(=S)nc[nH]c32)[C@H](O)[C@@H]1O`, the Potency in [16] is 1.67 µM (active); in test [4] it was 0.422 µM (active); in [1], 0.266 µM (active); in [2] it was 18.8 µM (active); in test [10], 0.389 µM (active); in [17], 1.33 µM (active). The Potency in test [3] was 15 µM (active); in [6], 0.75 µM (active); in test [12], 2.11 µM (active); in test [13], 9.78 µM (active); in test [7], 0.55 µM (active). Further, in test [14], the Potency result was “inactive”.

For the molecule `O=C(OCC(O)CO)c1ccccc1Nc1ccnc2cc(Cl)ccc12` (stereo not drawn), the Potency result in [16], in test [8], in [1], in [17], in test [11] and in test [5] was “inactive” each time. The Potency entry in [6], in test [13], in test [14] and in test [15] was “inactive” throughout. Further, the Potency in test [3] is 23.7 µM (active).

Consider `CCN(CC)CCOc1ccc(C(O)(Cc2ccc(Cl)cc2)c2ccc(C)cc2)cc1` (stereo not drawn), for which the Potency in [3] was 16.8 µM (active); in test [12], 21.1 µM (active); in test [13], 11 µM (active); in [14] it was 23.7 µM (active); in test [7], 15.5 µM (active); in [15], 21.1 µM (active).

With `CC(C)n1nc(-c2cc3cc(O)ccc3[nH]2)c2c(N)ncnc21`, the Potency in [16] was 2.1 µM (active); in test [4], 4.22 µM (active); in test [8], 0.596 µM (active); in [1] it was 10.6 µM (active); in test [10] it was 1.1 µM (active); in test [11], 13.3 µM (active). In addition, the Potency was 4.22 µM (active) in [3]; 12.2 µM (active) in test [5]; 21.1 µM (active) in test [6]; 8.41 µM (active) in test [12]; 1.23 µM (active) in [13]; 6.68 µM (active) in test [14]. The Potency in test [7] is 0.437 µM (active); in test [15], 8.41 µM (active).
